Results filed as inconclusive are left out. The source made the active and inactive calls. Unless noted, calls come from the whole dose curve; as a rule, active = well fitted curve in the direction sought with a large enough effect in the repeat runs; inconclusive = weak or mixed curves; inactive = no such curve, though single readings can be large; an effect the other way counts as inactive or inconclusive.
Columns and labels:
[1] = qHTS RealTime-Glo MT Cell Viability Assay in HepG2 cells - 24 hour (AID 1224867); note: nearly all actives have a fitted effect of over 50% in size
How it was run: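 Luminescence read-out: viable HepG2 cells reduce a prosubstrate to a NanoLuc substrate, giving a signal proportional to live cell number. Reads taken at 0, 8, 16, 24, 32 and 40 h of compound exposure at 37 C.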

[2] = qHTS RealTime-Glo MT Cell Viability Assay in HEK293 cells - 32 hour (AID 1224868); note: nearly all actives have a fitted effect of over 50% in size; note: potency is the fitted concentration of half-maximal effect
How it was run: (§1)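 Nonlytic real-time viability readout: viable cells convert prosubstrate to NanoLuc substrate, giving luminescence proportional to live cell number. HEK293, 600 cells/well, compound added after 5 h, continuous culture at 37 C.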

[3] = A CellTox Green Cytotoxicity Assay to monitor cytotoxicity in HEK293 cells - 0 hour (AID 1224869); note: nearly all actives have a fitted effect of over 50% in size
How it was run: (§2)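 Dead-cell fluorescence measured kinetically: asymmetric cyanine dye, HEK293, 600 cells/well, 5 h settle, 23 nL cpd/DMSO, 37 C, reads 0–40 h every 8 h.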

[4] = qHTS RealTime-Glo MT Cell Viability Assay in HepG2 cells - 40 hour (AID 1224870); note: nearly all actives have a fitted effect of over 50% in size
How it was run: (§3)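 HepG2 cells (600/well) mixed with RealTime-Glo MT reagent, settled 5 h at 37 C/5% CO2 before compound addition. Nonlytic NanoLuc luminescence from viable-cell prosubstrate reduction read repeatedly during 40 h treatment at 37 C.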

[5] = A CellTox Green Cytotoxicity Assay to monitor cytotoxicity in HEK293 cells - 40 hour (AID 1224871); note: nearly all actives have a fitted effect of over 45% in size
How it was run: as §2

[6] = qHTS RealTime-Glo MT Cell Viability Assay in HEK293 cells - 16 hour (AID 1224872); note: nearly all actives have a fitted effect of over 50% in size; note: potency is the fitted concentration of half-maximal effect
How it was run: as §1

[7] = qHTS RealTime-Glo MT Cell Viability Assay in HepG2 cells - 8 hour (AID 1224873); note: nearly all actives have a fitted effect of over 55% in size
How it was run: as §3

[8] = qHTS RealTime-Glo MT Cell Viability Assay in HEK293 cells - 40 hour (AID 1224874); conditions: RealTime-Glo luminescence; max response: active compounds read low; note: nearly all actives have a fitted effect of over 50% in size; note: potency is the fitted concentration of half-maximal effect
How it was run: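 600 HEK293 cells per well, dispensed already mixed with RealTime-Glo MT reagents. Compound dosing came 5 h later. The same wells were read for luminescence at 0, 8, 16, 24, 32 and 40 h of exposure at 37 C.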

[9] = A CellTox Green Cytotoxicity Assay to monitor cytotoxicity in HEK293 cells - 24 hour (AID 1224875); note: nearly all actives have a fitted effect of over 45% in size
How it was run: as §2

[10] = qHTS assay to identify small molecule agonists of the estrogen related receptor (ERR) signaling pathway from Tox21 library (AID 1224849; calls by dose curve; note: nearly all actives have a fitted effect of over 15% in size); conditions: ERR reporter cell line, ONE-Glo luciferase, 18 h; at 92.4 µM (top of the series) unless noted
How it was run: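 Quantitative HTS in agonist format: NTP ERR cell line, compounds transferred in DMSO after 6 h plating, 18 h incubation at 37 C, ONE-Glo luminescence endpoint.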
% is set by controls: 0 for no effect and ±100 for the full control effect.

CC(C)=CCC/C(C)=C/COC=O
inactive: outcome [1] | Potency [2] | Potency [3] | outcome [4] | Potency [5] | Potency [6] | outcome [7] | max response [8] 0.565% | Potency [9]

c1ccc(-c2nn[nH]n2)cc1
inactive: activity change, positive = activation [10] 8.29% | outcome [1] | Potency [2] | Potency [3] | outcome [4] | Potency [5] | Potency [6] | outcome [7] | max response [8] 6% | Potency [9]

CC(C)(CO)C(O)C(=O)NCCCO (stereo unspecified)
inactive: activity change, positive = activation [10] 0.356% | outcome [1] | Potency [2] | Potency [3] | outcome [4] | Potency [5] | Potency [6] | outcome [7] | max response [8] 2.36% | Potency [9]

C#CCN[C@@H]1CCc2ccccc21
inactive: outcome [1] | Potency [2] | Potency [3] | outcome [4] | Potency [5] | Potency [6] | outcome [7] | max response [8] -4.89% | Potency [9]

Cn1nnc2c(C(N)=O)ncn2c1=O
inactive: activity change, positive = activation [10] -0.988% [at 42.5 µM] | Potency [2] | Potency [3] | outcome [4] | Potency [5] | Potency [6] | outcome [7] | max response [8] 3.79% | Potency [9]

c1ccc2cnccc2c1
inactive: activity change, positive = activation [10] 7.4% | outcome [1] | Potency [2] | Potency [3] | outcome [4] | Potency [5] | Potency [6] | outcome [7] | max response [8] 9.26% | Potency [9]

CCC(=O)CC
inactive: activity change, positive = activation [10] 4.37% | Potency [2] | Potency [3] | outcome [4] | Potency [5] | Potency [6] | outcome [7] | max response [8] 4.81% | Potency [9]

COc1nc(N)nc2nc[nH]c12
inactive: activity change, positive = activation [10] 0.367% | Potency [2] | Potency [3] | outcome [4] | Potency [5] | outcome [7] | max response [8] -26% | Potency [9]

COc1cc2c(cc1OC)C(=O)C(CC1CCN(Cc3ccccc3)CC1)C2 (stereo unspecified)
active: Potency [2] 21.3 µM | Potency [6] 21.3 µM | Potency [8] 23.9 µM
inactive: activity change, positive = activation [10] 2.42% [at 42.5 µM] | outcome [1] | Potency [3] | outcome [4] | Potency [5] | outcome [7] | Potency [9]

CCCCC1CCC(O)CC1 (stereo unspecified)
inactive: outcome [1] | Potency [2] | Potency [3] | outcome [4] | Potency [5] | Potency [6] | outcome [7] | max response [8] -3.78% | Potency [9]

COc1ccc(CCO)cc1
inactive: outcome [1] | Potency [2] | Potency [3] | outcome [4] | Potency [5] | Potency [6] | outcome [7] | max response [8] 21.3% | Potency [9]

C/C=C(\C)C(=O)OCCc1ccccc1
inactive: activity change, positive = activation [10] 9.96% | outcome [1] | Potency [2] | Potency [3] | Potency [6] | outcome [7] | max response [8] -3.34%

CC1c2ccccc2CN1NC(=O)c1ccc(Cl)c(S(N)(=O)=O)c1 (stereo unspecified)
inactive: activity change, positive = activation [10] 3.24% [at 42.5 µM] | outcome [1] | Potency [2] | Potency [3] | outcome [4] | Potency [5] | Potency [6] | outcome [7] | max response [8] -0.0255% | Potency [9]

O=Cc1ccccc1Cl
inactive: activity change, positive = activation [10] 4.09% | outcome [1] | Potency [2] | outcome [4] | Potency [6] | outcome [7] | max response [8] 4.59%

CC(C)(C)NC[C@H](O)COc1cccc2c1CCCC2=O
inactive: activity change, positive = activation [10] 4.14% [at 42.5 µM] | outcome [1] | Potency [2] | outcome [4] | Potency [6] | outcome [7] | max response [8] -12%

Fc1ccccc1
inactive: activity change, positive = activation [10] 8.1% | outcome [1] | Potency [2] | Potency [3] | outcome [4] | Potency [5] | Potency [6] | outcome [7] | max response [8] 13.3% | Potency [9]

CCCCCc1cccc(=O)o1
inactive: outcome [1] | Potency [2] | Potency [3] | outcome [4] | Potency [5] | Potency [6] | outcome [7] | max response [8] -0.0336%

CC(C)C[C@@H]1[C@H](c2ccccc2)OC(=O)N1CCCN1CCCCCC1
inactive: activity change, positive = activation [10] 0.937% [at 42.5 µM] | outcome [1] | Potency [3] | outcome [4] | Potency [5] | outcome [7] | Potency [9]

CCC(C(=O)OCCN1CCOC(c2ccccc2)C1C)c1ccccc1 (stereo unspecified)
inactive: activity change, positive = activation [10] -23.3% [at 42.5 µM] | outcome [1] | Potency [3] | outcome [4] | Potency [5] | outcome [7] | Potency [9]

CCCCCCCCCCCCCBr
inactive: activity change, positive = activation [10] 3.01% | outcome [1] | Potency [3] | outcome [4] | Potency [5] | outcome [7] | Potency [9]

OC[C@@H](O)C(O)[C@@H](O)CO (stereo partly specified)
inactive: activity change, positive = activation [10] 9.91% | outcome [1] | Potency [2] | Potency [3] | outcome [4] | Potency [5] | Potency [6] | outcome [7] | max response [8] -0.153% | Potency [9]

CC1CCc2c(N3CCC(O)CC3)c(F)cc3c(=O)c(C(=O)O)cn1c23 (stereo unspecified)
inactive: activity change, positive = activation [10] -17.9% [at 42.5 µM] | outcome [1] | Potency [2] | Potency [3] | Potency [5] | Potency [6] | outcome [7] | max response [8] -0.0801% | Potency [9]

Reference: PubChem BioAssay (Tox21)
